Source: PubChem BioAssay
Compounds with a hit are over-represented: about 9.3% of the library has one in this group of screens.
ELG1 genotoxic – induces genotoxicity in HEK293T cells with luciferase-tagged ELG1 | hit rate 1.3% among 330,000 | Potency, µM (titrated, usually from 46 µM), for inactives: at the highest dose activity change, positive = activation, actives largely listed as activators | HEK293T ELG1-luciferase reporter, luminescence, 16 h | AID 504466; also: % of control where 0% means no effect; nearly all actives have a fitted effect of over 60% in size
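HEK293T cells expressing luciferase-tagged ELG1 were treated with compound or DMSO for 16 hr at 37°C. Luciferase activity was then read after 30 min with ONE-Glo at room temperature; rising signal flags genetic stress.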
NPC1 prom act – activates the NPC1 promoter | Huh7 NPC1 promoter luciferase reporter, 24 h | Potency, µM (highest dose often 9.22 µM), without a hit: at the top dose activation, actives largely listed as activators | hit rate 2.4% among 320,000; also: % of control where 0% means no effect; nearly all actives have a fitted effect of over 60% in size
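In 1536-well qHTS, Huh7 cells harboring an NPC1 promoter–luciferase construct received compound for 24 h; activation was quantified by luminescence following luciferase reagent addition.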
ELG1 DNA repair – ELG1-dependent DNA repair inhibition | hit rate 2.3% among 330,000 | AID 504467 | Potency, µM (top dose mostly 46.1 µM), for inactives: at the top dose activity change, negative = inhibition, usual class: inhibitors | HEK293T ELG1-luciferase reporter, luminescence, 16 h; DNA damage induced by 5-fluorouridine; also: % is scaled to controls: 0 for no effect and ±100 for the full control effect; nearly all actives have a fitted effect of over 55% in size
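Quantitative HTS, concentration-response format. 2,000 cells/well co-treated with 5-fluorouridine and compound, 16 hr in 5% CO2 at 37 °C; ONE-Glo luminescence read after 30 min.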
Rab9 prom act – activators of Rab9 promoter | Huh7 Rab9 promoter-luciferase reporter, luminescence, 24 h | Potency, µM (series often up to 9.22 µM), for inactives: top-dose activation, negative = inhibition, hits mostly activators | hit rate 2.8% among 320,000 | AID 485297; also: % of control where 0% means no effect; nearly all actives have a fitted effect of over 60% in size
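Using Huh7 cells stably transfected with Rab9 promoter–luciferase, compounds were incubated 24 h at 37 °C, 5% CO2; luciferase luminescence was read 10 min after reagent addition.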
SMN2 splice up – increases expression of the SMN2 splice variant | HEK293 SMN2-luciferase splicing reporter, luminescence, 30-36 h | Potency, µM (series often up to 46.1 µM), for the others: at the top dose activity change, positive = activation, hits mostly activators | hit rate 2.8% among 210,000; also: % of control where 0% means no effect; nearly all actives have a fitted effect of over 55% in size
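qHTS luciferase splicing reporter: luminescence rises when SMN2 exon 7 is included in transfected HEK293 cells. Compound exposure lasted 30-36 h at 37C, with 4.5 mM final sodium butyrate as control, followed by a ONE-Glo read.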
FLuc counter – counter-screen for miR-21 project: firefly luciferase inhibitors or activators. purified FLuc, Km substrates, luminescence inhibition. Potency, µM (series often up to 57.5 µM), for the others: top-dose activity change, negative = inhibition, actives largely listed as inhibitors. hit rate 6.9% among 360,000. AID 588342;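 also: plate controls were vehicle for no effect and reference inhibitor for full effect; nearly all actives have a fitted effect of over 55% in size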
Target sequence (P08659 whole entry, looked up): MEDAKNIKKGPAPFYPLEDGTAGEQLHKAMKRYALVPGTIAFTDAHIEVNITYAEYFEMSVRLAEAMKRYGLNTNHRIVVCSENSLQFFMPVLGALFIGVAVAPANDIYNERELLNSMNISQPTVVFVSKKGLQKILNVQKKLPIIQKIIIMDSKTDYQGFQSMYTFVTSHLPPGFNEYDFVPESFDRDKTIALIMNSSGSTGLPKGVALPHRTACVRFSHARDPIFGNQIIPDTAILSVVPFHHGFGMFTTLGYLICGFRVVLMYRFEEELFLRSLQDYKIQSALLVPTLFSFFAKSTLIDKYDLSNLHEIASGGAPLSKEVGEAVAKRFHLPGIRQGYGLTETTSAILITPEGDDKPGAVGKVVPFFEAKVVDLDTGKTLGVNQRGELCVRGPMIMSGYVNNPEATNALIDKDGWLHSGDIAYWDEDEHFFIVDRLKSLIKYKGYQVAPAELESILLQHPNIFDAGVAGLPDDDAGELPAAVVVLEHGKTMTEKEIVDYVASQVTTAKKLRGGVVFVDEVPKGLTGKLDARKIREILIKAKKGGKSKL
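Purified P. pyralis luciferase (10nM final) with 10uM D-luciferin and 10uM ATP (Km levels) in 50mM Tris acetate pH 7.5, 10mM Mg acetate, 0.01% Tween-20, 0.05% BSA; qHTS 6-point titration, ~60 µM downward; luminescence read.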
An asterisk follows results filed as active; u = inconclusive; x = not tested or not shown; [ ] = remark or other dose. Calls follow the shape of the dose curve; as a rule, active = well fitted curve in the direction sought with a large enough effect; inconclusive = small, poorly fitted or top-dose-only effect, or another doubt; inactive = no such curve, though single readings can be large; an effect the other way counts as inactive or inconclusive. Potency is read from the fitted curve at half-maximal effect.

SMILES	ELG1 genotoxic	NPC1 prom act	ELG1 DNA repair	Rab9 prom act	SMN2 splice up	FLuc counter
CCOCC(=O)Nc1c(C(=O)Nc2ccccc2OC)oc2ccccc12	10%	29%	24%	u	-11%	-18%
COC(=O)CNC(=O)Cc1c(C)n(C(=O)c2ccc(Cl)cc2)c2ccc(OC)cc12	-6%	-9%	-16%	10%	x	5%
Cc1ccc(-n2ncc3c(N(C)C)ncnc32)cc1Cl	x	x	x	x	x	0.76µM*
CCOC(=O)c1c(N)sc(C(=O)OC)c1C	12%	6%	u	6%	3%	-29%
O=C(Nc1ccccc1)O[C@@H]1C[C@H]2CCC(=O)N3CC[C@@H](C1)[C@@H]23	u	u	u	u	x	21µM*
O=C(N/N=C/c1cccc([N+](=O)[O-])c1O)C(O)(c1ccccc1)c1ccccc1	-1%	1%	-7%	0%	x	-16%
CN(C)CCNC(=S)Nc1ccc(-c2nc3ccccc3[nH]2)cc1	18%	2.2µM*	u	1.6µM*	11µM*	9.5µM*
O=C(CN1CCN(Cc2ccccc2)CC1)Nc1ccc([N+](=O)[O-])cc1C(=O)Nc1ccccc1F	-9%	-1%	u	-8%	-30%	-3%
CCN(CC)c1c([N+](=O)[O-])c(=O)oc2ccccc12	0%	-1%	7%	0%	6%	-11%
Cc1ccc(C(=O)Nc2ccc(C(=O)N/N=C/c3ccccn3)cc2)cc1	-29%	27%	17%	u	x	15µM*
COc1cccc(NC(=S)NCc2ccc3c(c2)cc(C)n3C)c1	-2%	0%	-20%	16%	x	-1%
CCn1c(CSc2nnc(-c3ccc4c(c3)OCO4)o2)nc2cc(S(=O)(=O)N(C)C)ccc21	-7%	6%	15µM*	1%	-26%	u
COc1cc(/C=N/NC(=S)Nc2cccc(S(=O)(=O)N(C)C)c2)cc(OC)c1O	-4%	-3%	21µM*	0%	-8%	15µM*
O=c1c2ccccc2sn1-c1ccc(S(=O)(=O)N2CCCC2)cc1	0%	9%	16%	21%	-7%	4.8µM*
CCc1nc(Nc2cccc(O)c2)c2oc3ccccc3c2n1	-10%	12%	u	1%	x	19µM*
Nc1c(Cl)ncnc1N/N=C/c1cccnc1	-1%	-2%	3%	-7%	x	-18%
CCCCCN=Cc1c(C)[nH]n(-c2nc3ccccc3s2)c1=O	2.9µM*	u	u	u	11%	4.8µM*
COc1ccc(NC(=O)C2CCN(S(=O)(=O)c3ccc4c(c3)NC(=O)C(C)S4)CC2)cc1 (stereo unspecified)	-8%	-16%	u	1%	x	0%
Cc1cc(S(=O)(=O)Nc2nc(CN3CCOCC3)nc3sc4c(c23)CCC4)cc(C)c1C	2%	1%	17%	-2%	x	-2%
COc1ccc(-c2oc3c(OC)c(OC)c(OC)c(O)c3c(=O)c2OC)cc1OC	-9%	-5%	12µM*	2%	x	1%
CCCc1cc(=O)[nH]c(Nc2cc(OC)ccc2OC)n1	-2%	1%	-10%	-1%	1.3µM*	0%
O=C(Cc1ccc(S(=O)(=O)N2CCOCC2)s1)Nc1nc2c(s1)CCCC2	-3%	3%	-5%	13%	-12%	u
Cc1ccc(-n2ncc3c(N4CCN(C)CC4)ncnc32)cc1	x	x	x	x	x	3µM*
Cc1cccn2cc(-c3ccc(NC(=O)Cc4ccccc4)cc3)nc12	9%	-2%	3%	-3%	x	-1%
O=C(Nc1nc2cc3c(cc2s1)OCO3)C1CCCCC1	u	1.8µM*	u	1.3µM*	x	4.8µM*
SMILES	ELG1 genotoxic	NPC1 prom act	ELG1 DNA repair	Rab9 prom act	SMN2 splice up	FLuc counter
C=CCSc1ncnc2c1oc1nc3c(cc12)COC(C)(C)C3	u	u	0%	u	x	13µM*
COc1ccc(C2C(O)C(c3c[nH]c4ccccc34)=NN2C(=O)CCl)cc1 (stereo unspecified)	-18%	-47%	8.2µM*	-47%	x	-12%
Cc1ccc(/C=C2\SC(N3CCCCC3)=NC2=O)cc1	12%	30%	u	u	x	19µM*
COc1ccc(-c2nc(SCC(=O)Nc3cccc(S(N)(=O)=O)c3)n[nH]2)cc1	12%	23%	u	25%	x	1.7µM*
CC(C)(C)OC(=O)N1CCN(C(=O)c2nc[nH]c2C(=O)N2CCN(C(=O)OC(C)(C)C)CC2)CC1	3%	-3%	21%	-10%	x	3%
O=C(OCC(=O)N1CCCc2ccccc21)c1ccc(Cl)nc1	1%	-1%	-1%	1%	5%	2%
O=C(OCc1nnc(-c2ccccc2)o1)c1cc(S(=O)(=O)N2CCOCC2)c(Cl)cc1Cl	18µM*	-4%	0%	7%	u	-2%
O=C(Nc1ccc(-c2csc(Nc3cccc(C(F)(F)F)c3)n2)cc1)c1ccccc1	-11%	0%	12µM*	-11%	x	-1%
Cc1c(NC(=O)c2ccco2)cccc1-c1nc2cccnc2s1	-15%	6%	-17%	-2%	-11%	24µM*
O=C(NCCc1ccc(Cl)cc1)c1cccs1	u	u	u	u	-8%	u
COc1cccc(CN2CCN(Cc3nc(-c4cccs4)oc3C)CC2CCO)c1 (stereo unspecified)	-3%	-2%	-9%	1%	x	1%
COc1cc2c(cc1OC)C(c1ccc(Cl)cc1)=NCC2	-8%	-11%	-19%	-9%	x	0%
O=C(NCCc1ccccc1F)C(=O)Nc1nccs1	u	u	u	u	16%	-19%
CC(=O)c1ccc(OCCCC(=O)Nc2cccc(-c3nn[nH]n3)c2)cc1	0%	4%	9%	-1%	x	-8%
CCCn1nc(C(=O)NNC(=O)c2cc(S(=O)(=O)NC)ccc2Br)c2ccccc2c1=O	-2%	0%	8.2µM*	3%	x	2%
COc1ccccc1NC(=O)C(=O)Nc1ccc2c(c1)N(C(=O)C1CC1)CCC2	21%	29%	-15%	26%	x	-6%
COCCn1c(C)cc(C2=NNC(=Nc3ccccc3F)SC2)c1C	u	u	u	0%	-31%	0.54µM*
